# High-throughput results from PubChem BioAssay.
# Rows were chosen to be rich in hits. Some 18% of all compounds tested hit in one or more screens of this group.
# TDP1 cell CPT: qHTS for Inhibitors of human tyrosyl-DNA phosphodiesterase 1 (TDP1): qHTS in cells in presence of CPT; chicken DT40 Tdp1-/-;hTDP1 cells + 20 nM CPT, ATP luminescence, 48 h; Potency, µM (series often up to 46.2 µM), for the others: top-dose activity change, negative = growth inhibition, usual class: inhibitors; actives 12% (n = 420,000); note: nearly all actives have a fitted effect of over 55% in size
#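 Chicken DT40 Tdp1-/- cells complemented with human TDP1, 400 cells/well, exposed to compounds plus 20 nM camptothecin for at least 48 h at 37 C; viability read as ATP content by CellTiter-Glo luminescence.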
# PLK1 PBD block: qHTS for Inhibitors of PLK1-PDB (polo-like kinase 1 - polo-box domain): Primary Screen; Plk1 PBD binding of FITC phosphopeptide, fluorescence polarization; AID 720504, 2013; Potency, µM, for the others: max response, negative = inhibition, most hits filed as inhibitors; actives 2.8% (n = 360,000); note: series mostly up to about 57 µM; nearly all actives have a fitted effect of over 65% in size
# Target sequence (P53350 whole entry, looked up, the tested form may be a part): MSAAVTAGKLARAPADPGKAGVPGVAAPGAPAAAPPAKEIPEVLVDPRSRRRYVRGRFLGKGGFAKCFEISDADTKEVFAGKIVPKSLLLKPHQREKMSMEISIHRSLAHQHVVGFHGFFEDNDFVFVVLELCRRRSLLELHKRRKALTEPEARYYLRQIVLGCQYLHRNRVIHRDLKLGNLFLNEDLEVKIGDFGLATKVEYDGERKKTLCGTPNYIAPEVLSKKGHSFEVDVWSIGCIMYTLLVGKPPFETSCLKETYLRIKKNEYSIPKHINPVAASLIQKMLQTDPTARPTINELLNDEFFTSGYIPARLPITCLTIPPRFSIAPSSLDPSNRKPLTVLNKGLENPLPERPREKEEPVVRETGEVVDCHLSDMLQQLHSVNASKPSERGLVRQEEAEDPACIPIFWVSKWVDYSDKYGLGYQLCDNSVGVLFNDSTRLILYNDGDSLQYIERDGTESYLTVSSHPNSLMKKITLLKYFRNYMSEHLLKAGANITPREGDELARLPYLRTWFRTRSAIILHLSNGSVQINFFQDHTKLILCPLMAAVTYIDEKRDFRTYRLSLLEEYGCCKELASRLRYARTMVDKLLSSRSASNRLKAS
# GCN5L2 inh: qHTS Assay for Inhibitors of GCN5L2 | Histone acetyltransferase KAT2A (Homo sapiens), Q92830 | GCN5L2 HAT assay, ThioGlo1 CoA-SH fluorescence | Potency, µM (highest dose often 58.9 µM), for inactives: at the top dose activity change, negative = inhibition, usual class: inhibitors | actives 0.21% (n = 390,000) | AID 504327, 2011
#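 Free CoA generated was detected with ThioGlo1 (50uM) fluorescence at Ex340nm/Em540nm, read immediately and after 20 min at room temperature. Enzyme, 20 nM in HEPES pH 7.5 buffer, saw compounds 15 min before adding 75uM H3(1-25) peptide and 70uM acetyl-CoA.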
# DT40 TDP1 no CPT: qHTS for Inhibitors of human tyrosyl-DNA phosphodiesterase 1 (TDP1): qHTS in cells in absence of CPT; DT40 Tdp1-/- hTDP1 cells, no CPT, ATP luminescence, 48 h; Potency, µM (top dose mostly 46.2 µM), inactives show at the highest dose activity change, negative = growth inhibition, most hits filed as inhibitors; actives 15% (n = 420,000); AID 686978, 2013; note: nearly all actives have a fitted effect of over 55% in size
#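 Growth kinetics read by CellTiter-Glo luminescence after ≥48 hr at 37 °C. Cells: DT40 Tdp1-/- stably carrying human TDP1, 400 per well, compound exposure in the absence of CPT (DMSO vehicle).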
# VDR inh: Inhibitors of the vitamin D receptor (VDR): qHTS; VDR-SRC2-3 peptide fluorescence polarization, 2 h; Potency, µM, without a hit: max response, negative = inhibition, hits mostly inhibitors; AID 504847, 2011; actives 0.93% (n = 400,000)
#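 Fluorescence polarization assay of small-molecule disruption of VDR binding to coregulator peptide SRC2-3. Compounds and controls pin-transferred, then read after 2 h incubation at ambient room temperature.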
# TDP1 block: qHTS Assay for Inhibitors of Tyrosyl-DNA Phosphodiesterase (TDP1). Potency, µM (titrated, usually from 130 µM), inactives show at the highest dose activity change, negative = inhibition, hits mostly inhibitors. Tyrosyl-DNA phosphodiesterase 1 (Homo sapiens), Q9NUW8. actives 0.28% (n = 350,000). AID 485290, 2010. recombinant TDP1, AlphaScreen DNA substrate cleavage; note: nearly all actives have a fitted effect of over 40% in size
#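 Compounds were preincubated with Tdp1 (1 nM final) for 15 min at room temperature before substrate (15 nM final) started a 5 min reaction; beads (10 ug/ml final) were then added for 10 min before AlphaScreen detection.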
# * = called active by the depositor; ? = inconclusive; · = no result given; [ ] = another dose, or the depositor's remark. Calls come from the whole dose curve; as a rule, active = well fitted curve in the direction sought with a large enough effect; inconclusive = small, poorly fitted or top-dose-only effect, or another doubt; inactive = no such curve, though single readings can be large; an effect the other way counts as inactive or inconclusive. % is set by controls: 0 for no effect and ±100 for the full control effect; potency is the fitted concentration of half-maximal effect.
SMILES,TDP1 cell CPT,PLK1 PBD block,GCN5L2 inh,DT40 TDP1 no CPT,VDR inh,TDP1 block
COc1ccc(-c2csc(NC(=O)C3CCCO3)n2)cc1 (configuration not stated),?,-14%,2%,21µM*,12%,2%
COc1ccc([N+](=O)[O-])cc1NC(=S)NC(NC(C)=O)C(Cl)(Cl)Cl (configuration not stated),-16%,27µM*,-3%,-5%,-2%,-4%
CCOC(=O)c1ccc(NC(=O)C2CCCN(c3ncnc4onc(C)c34)C2)cc1 (configuration not stated),13µM*,·,19%,15µM*,3%,1%
Cc1cc(C)nc(NC(=O)c2ccc(Cl)cc2[N+](=O)[O-])c1,-7%,-4%,1%,-22%,10%,2%
CCOc1ccc(NC(=O)C2CCN(c3nnc(C)c4c(C)n(-c5ccccc5)nc34)CC2)cc1,-14%,·,?,-26%,11%,-8%
CCOC(=O)c1c(C)n(C)c2ccc(OC(C)=O)cc12,-10%,-1%,-6%,-15%,18%,1%
CCN1CCN(c2cc(C)c3cc(NC(=O)c4cccc(Cl)c4)ccc3n2)CC1,15µM*,·,-1%,6.5µM*,-2%,3%
CCOc1ccc(S(=O)(=O)Nc2nc3ccccc3nc2Nc2ccc(OC)cc2)cc1,-8%,·,-12%,-29%,-12%,·
COc1ccc(CCNC(=O)CCc2c(C)nc3cc(-c4cccc(F)c4)nn3c2C)cc1OC,8.2µM*,·,-7%,8.2µM*,-26%,9%
Cc1cccc(C)c1NC(=O)C1C(c2ccc3c(c2)OCO3)=Nc2ccccc2N1C(=O)c1ccccn1 (configuration not stated),?,4%,·,21µM*,·,·
COc1ccc(NC(=O)C(=O)NCCN2CCN(C(=O)c3ccc(C)cc3)CC2)cc1,-4%,0%,-2%,-27%,-2%,4%[0.0935 µM]
CCCCOC(=O)c1c(C)oc2ccc(NS(=O)(=O)c3ccc(F)cc3C)cc12,?,·,-12%,?,-2%,0%
CC(C)C(NC(=O)c1ccccc1)C(=O)N1CCN(C/C=C/c2ccccc2)CC1 (configuration not stated),?,3%,-7%,?,-2%,1%
N#Cc1ccc(N/N=C/c2cn(-c3ccccc3)nc2-c2ccccc2)c([N+](=O)[O-])c1,3.7µM*,5%,0%,8.2µM*,5%,5%
COc1ccccc1N1CCN(CCOc2c(OC)cccc2OC)CC1,18µM*,?,2%,?,-4%,5%
CC(=O)Nc1ccc(/C(C)=N/NS(=O)(=O)c2ccccc2)cc1,5%,0%,-3%,14%,-22%,-3%
COc1ccc(NC(=O)CCc2c(C)nc3c(c2C)c(=O)n(C)c(=O)n3C)cc1OC,11%,·,1%,?,-13%,-2%
CCOc1ccc(NC(=O)Cn2cc(C(=O)c3ccc(C)c(C)c3)c(=O)c3cc(OC)c(OC)cc32)cc1,-12%,·,0%,-1%,2%,1%
O=C(N/N=C/c1ccco1)c1cc(-c2cccc(Br)c2)nc2ccccc12,?,-4%,-5%,5.8µM*,-17%,9%
COc1ccc(N(C(=O)Cc2cccs2)C(C(=O)NC2CCCC2)c2ccncc2)cc1 (configuration not stated),?,0%,-2%,?,-10%,·
C(=N\Nc1nc2ccccc2[nH]1)/c1ccncc1,2%,-17%,-12%,-27%,8%,9%
Cc1cc(C(=O)N2CCN(c3cc(Cl)ccc3C)CC2)c2c(C)nn(-c3ccccc3)c2n1,21µM*,·,?,?,2%,-6%
COc1ccc(CN(C(=O)CSc2nnc(-c3ccccc3C)o2)c2ccc(F)cc2)cc1,?,2%,-2%,23µM*,12%,5%
COc1ccc(OCC(=O)N/N=C2\CCCCc3ccccc32)cc1,?,11µM*,-19%,?,-26%,8%
CCOc1ccccc1CN1CCN(Cc2ccon2)CC1CCO (configuration not stated),1%,-11%,3%,1%,9%,4%
SMILES,TDP1 cell CPT,PLK1 PBD block,GCN5L2 inh,DT40 TDP1 no CPT,VDR inh,TDP1 block
Cn1c2cc(S(C)=O)sc2c2cnn(Cc3cccc(O)c3)c(=O)c21 (configuration not stated),·,·,·,·,·,1%
CCCCCCN1C[C@H](O)[C@@H](n2cc(-c3ccc(F)cc3)nn2)C[C@@H]1c1ccccc1,21µM*,7%,·,21µM*,·,·
CC1CN(CC(=O)N2CCN(Cc3nccn3C)CC2)Cc2cc(Cl)ccc2O1 (configuration not stated),5%[9.04 µM],·,·,-3%,·,·
COc1ccccc1NC(=O)Nc1ccccc1N1CCOCC1,-10%,-7%,-3%,-3%,5%,·
CCOc1ccc(CNC(=O)c2c(C)nn(-c3ccc(F)cc3)c2-n2cccc2)cc1,·,·,-7%,·,10%,3%
COc1ccccc1C1C2=C(N=C3SCC(=O)N31)c1ccccc1CC2 (configuration not stated),?,-9%,-13%,?,0%,7%
Fc1ccc(-c2cn3ccccc3n2)cc1,-5%,-10%,-3%,-28%,8%,6%
Cc1ccc(CNCc2cccn2-c2nnc(N3CCCC3)s2)cc1,?,·,-13%,16µM*,6%,-2%
COc1ccccc1N1CCN(c2ncnc3sc(C(=O)NCC4CCCO4)c(C)c23)CC1 (configuration not stated),?,-13%,3%,13µM*,-14%,2%
CCCCCCSc1ccc([C@H]2N[C@@](Cc3ccccc3)(C(=O)OC)[C@H]3C(=O)N(C)C(=O)[C@@H]23)cc1,?,-1%,-14%,21µM*,-7%,-6%
CCc1nc2ccc(C(=O)N3CCN(C(=O)c4ccco4)CC3)cn2c1N(C)Cc1nccn1C,7%,-6%,·,0%,·,·
COC(=O)c1c(C)sc(-c2c(-c3ccc4c(c3)OCCO4)[nH]c3c2c(=O)[nH]c(=O)n3C)c1O,?,·,-5%,21µM*,2%,-11%
Cc1cc(C)c2c(c1)c1nnc(SCCN3CCOCC3)nc1n2C,-8%,?,-1%,8.2µM*,2%,·
CCC(C(=O)NCc1ccncc1)c1ccccc1 (configuration not stated),2%,-10%,-5%,-6%,16%,3%
